Results from PubChem BioAssay (NCATS).
“And” between values parts separate entries of the source, which are not always exact repeats. Identical values can stand only once. Inconclusive results are not listed. Some compounds were tested as several samples or in several runs, with calls that do not always agree. The source made the active and inactive calls. Calls come from the whole dose curve; as a rule, active = well fitted curve in the direction sought with a large enough effect; inconclusive = small, poorly fitted or top-dose-only effect, or another doubt; inactive = no such curve, though single readings can be large; an effect the other way counts as inactive or inconclusive.

What was measured:
[1] = biological target: Glutathione peroxidase 1 (Homo sapiens) (UniProt P07203); experiment: Primary qHTS Assay for Inhibitors of Recombinant Selenoprotein Glutathione Peroxidase 1 (GPX1) (AID 1845191); note: nearly all actives have a fitted effect of over 65% in size; note: potency is the fitted concentration of half-maximal effect
Glutathione peroxidase 1 (Homo sapiens), sequence (P07203 whole entry, looked up): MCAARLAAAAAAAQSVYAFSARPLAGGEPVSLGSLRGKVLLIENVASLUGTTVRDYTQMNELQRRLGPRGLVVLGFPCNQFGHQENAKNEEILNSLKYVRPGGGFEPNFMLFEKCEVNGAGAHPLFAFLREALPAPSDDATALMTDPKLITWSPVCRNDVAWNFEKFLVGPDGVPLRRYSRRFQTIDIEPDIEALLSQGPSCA
In short: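 10 nM GPX1 + cpd, 30 min RT; start w/ 1 mM GSH, 0.5 mM cumene hydroperoxide, 0.5 mM NADPH, 100 nM GR, 0.01% BSA; buffer 50 mM Tris-HCl pH 7.5, 2 mM EDTA, 150 mM NaCl; Fl 340/450, 0 & 15 min.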

[2] = biological target: Phospholipid hydroperoxide glutathione peroxidase GPX4 (Homo sapiens) (UniProt P36969); experiment: Primary qHTS Assay for Inhibitors of Recombinant Selenoprotein Glutathione Peroxidase 4 (GPX4) (AID 1845192); note: nearly all actives have a fitted effect of over 65% in size; note: potency is the fitted concentration of half-maximal effect
Phospholipid hydroperoxide glutathione peroxidase GPX4 (Homo sapiens), sequence (P36969 whole entry, looked up): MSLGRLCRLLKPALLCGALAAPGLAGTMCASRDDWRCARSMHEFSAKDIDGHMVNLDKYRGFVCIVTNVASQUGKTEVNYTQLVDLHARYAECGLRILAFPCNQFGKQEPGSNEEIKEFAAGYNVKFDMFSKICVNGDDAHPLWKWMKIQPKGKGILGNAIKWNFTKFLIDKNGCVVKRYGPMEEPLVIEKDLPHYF
In short: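 NADPH consumption, followed by fluorescence at 340/450 nm between 0 and 15 min, reports GPX4 activity via coupled glutathione reductase (100 nM). Enzyme 200 nM was pre-exposed to compound 30 min; 0.5 mM cumene hydroperoxide and 1 mM GSH served as substrates.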

[3] = biological target: Luciferin 4-monooxygenase (Photinus pyralis) (UniProt P08659); experiment: Primary firefly luciferase (FLuc) qHTS assay for identification of artifact compounds. (AID 1845220); note: nearly all actives have a fitted effect of over 60% in size; note: potency is the fitted concentration of half-maximal effect
In short: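 Compounds sat 15 min at room temperature with 10 uM luciferin and 10 uM ATP (pH 7.6 Tris acetate). Firefly luciferase (10 nM final) was then added, and luminescence was read 5 min later. Data normalized to no-enzyme and DMSO controls were Hill-fitted.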

[4] = Primary fluorescence-based thiol-reactive (MSTI) qHTS assay for identification of artifact compounds. (AID 1845221); note: nearly all actives have a fitted effect of over 65% in size; note: potency is the fitted concentration of half-maximal effect
In short: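 Thiol-reactive compounds detected by quenching of 4 uM MSTI fluorescence (525/598 nm) after 1 h room-temperature dark incubation in PBS pH 7.4, 2% DMSO. qHTS titration; percent inhibition Hill-fitted against Acetyl-MSTI/MSTI controls.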

[5] = system: Nanoluciferase (engineered Oplophorus gracilirostris luciferase); experiment: Primary Nanoluciferase (NLuc) qHTS assay for identification of artifact compounds. (AID 1845222); note: series mostly up to about 54 µM
In short: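 Luminescence from secreted NLuc (filtered, 1:55-diluted S16 cell medium) read 5 min after Nano-Glo substrate; compounds preincubated 15 min, RT. Hill fits of inhibition normalized to DMSO and no-enzyme.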

[6] = Primary redox qHTS assay for identification of artifact compounds. (AID 1845223)
In short: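 Amplex Red (25 uM) and HRP (250 mU/mL) in HBSS, with compounds for 15 min, then 250 uM DTT for 30 min, room temperature, dark. Fluorescence 525/598 nm read; normalized to DMSO and 10 uM DA3003; Hill fit.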

[7] = Quantitative High-Throughput drug screen in 47 multiple myeloma cell lines against the NCATS MIPE library collection: Delta47_JCRB cell viability assay (AID 1918925; note: nearly all actives have a fitted effect of over 45% in size; note: potency is the fitted concentration of half-maximal effect)
In short: (§1)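 Relative luminescence from CellTiter-Glo served as the viability signal, referenced to DMSO-treated (100%) and cell-free medium (0%) controls. Treatment lasted 48 hours at 37C with 500 cells per well.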

[8] = Quantitative High-Throughput drug screen in 47 multiple myeloma cell lines against the NCATS MIPE library collection: EJM_DSMZ cell viability assay (AID 1918926; note: nearly all actives have a fitted effect of over 30% in size; note: potency is the fitted concentration of half-maximal effect)
In short: as §1

[9] = Quantitative High-Throughput drug screen in 47 multiple myeloma cell lines against the NCATS MIPE library collection: AMO1_DSMZ cell viability assay (AID 1918927; note: nearly all actives have a fitted effect of over 30% in size; note: potency is the fitted concentration of half-maximal effect)
In short: as §1

[10] = Quantitative High-Throughput drug screen in 47 multiple myeloma cell lines against the NCATS MIPE library collection: ARD_JJKsccE7 cell viability assay (AID 1918929; note: potency is the fitted concentration of half-maximal effect)
In short: as §1

[11] = Quantitative High-Throughput drug screen in 47 multiple myeloma cell lines against the NCATS MIPE library collection: Karpas620_DSMZ cell viability assay (AID 1918959); note: nearly all actives have a fitted effect of over 30% in size; note: potency is the fitted concentration of half-maximal effect
In short: (§2)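 Luminescent ATP measurement with CellTiter-Glo gives viability, scaled between DMSO-only wells (100%) and media-only wells (0%). Cells, 500 per well, faced library compounds for 48 hours at 37C.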

[12] = Quantitative High-Throughput drug screen in 47 multiple myeloma cell lines against the NCATS MIPE library collection: JIM1_ECACC cell viability assay (AID 1918964; note: potency is the fitted concentration of half-maximal effect)
In short: as §1

[13] = Quantitative High-Throughput drug screen in 47 multiple myeloma cell lines against the NCATS MIPE library collection: INA6_PLB cell viability assay (AID 1918965; note: potency is the fitted concentration of half-maximal effect; nearly all actives have a fitted effect of over 55% in size)
In short: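 Steps: seed 500 cells per well; pin-transfer MIPE 4.0 library; incubate 48 h at 37C, 5% CO2, humidified; add CellTiter-Glo, 5 min room temperature; read luminescence.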

[14] = Quantitative High-Throughput drug screen in 47 multiple myeloma cell lines against the NCATS MIPE library collection: FR4_PLB cell viability assay (AID 1918924; note: nearly all actives have a fitted effect of over 35% in size; note: potency is the fitted concentration of half-maximal effect)
In short: as §2

[15] = Quantitative High-Throughput drug screen in 47 multiple myeloma cell lines against the NCATS MIPE library collection: ARP1_JJKsccF8 cell viability assay (AID 1918928; note: nearly all actives have a fitted effect of over 40% in size; note: potency is the fitted concentration of half-maximal effect)
In short: (§3)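 ATP readout (CellTiter-Glo), 48 h drug incubation, 37 °C/5% CO2, 500 cells per well; normalisation to DMSO (100%) and media-only (0%) controls.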

[16] = Quantitative High-Throughput drug screen in 47 multiple myeloma cell lines against the NCATS MIPE library collection: KMM1_JCRB cell viability assay (AID 1918960); note: nearly all actives have a fitted effect of over 30% in size; note: potency is the fitted concentration of half-maximal effect
In short: as §3

[17] = Quantitative High-Throughput drug screen in 47 multiple myeloma cell lines against the NCATS MIPE library collection: KHM11_PLB cell viability assay (AID 1918962); note: nearly all actives have a fitted effect of over 35% in size; note: potency is the fitted concentration of half-maximal effect
In short: as §2

[18] = Quantitative High-Throughput drug screen in 47 multiple myeloma cell lines against the NCATS MIPE library collection: JIM3_ECACC cell viability assay (AID 1918963; note: nearly all actives have a fitted effect of over 35% in size; note: potency is the fitted concentration of half-maximal effect)
In short: as §2

[19] = Quantitative High-Throughput drug screen in 47 multiple myeloma cell lines against the NCATS MIPE library collection: JJN3_DSMZ cell viability assay (AID 1918966; note: potency is the fitted concentration of half-maximal effect; nearly all actives have a fitted effect of over 50% in size)
In short: as §1

Measured: Potency

CS(=O)c1ccc(-c2nc(-c3ccc(F)cc3)c(-c3ccncc3)[nH]2)cc1 (stereo not drawn)
active: [2] 25.5 µM | [7] 13.6 µM | [8] 10.8 µM | [9] 30.3 µM | [10] 42.9 µM | [11] 34 µM | [12] 34 µM | [13] 3.4 µM
inactive: [1] | [3] | [4] | [5] | [6]

Cc1nc(N)sc1-c1ccnc(Nc2ccc(N3CCOCC3)cc2)n1
active: [3] 5.36 µM | [4] 1.5 µM | [14] 14.8 µM | [7] 10.5 µM | [8] 18.7 µM | [9] 2.64 µM | [15] 8.33 µM | [10] 5.26 µM | [11] 20.9 µM | [16] 4.69 µM | [17] 6.62 µM | [18] 14.8 µM | [13] 1.48 µM | [19] 11.8 µM
inactive: [1] | [2] | [5] | [6]

O=C(O)Cc1cccc2ccccc12
inactive: [1] | [2]

C=C1C(=O)[C@@]23C(CC[C@@H]1[C@H]2O)[C@@]12CO[C@]3(O)[C@@H](O)[C@@H]1C(C)(C)CC[C@@H]2O (stereo partly drawn)
inactive: [1] | [2] | [3] | [4] | [5] | [6]
active: [14] 6.62 µM | [7] 3.72 µM | [8] 2.96 µM | [9] 1.48 µM | [15] 5.9 µM | [10] 1.48 µM | [11] 0.935 µM | [16] 2.35 µM | [17] 5.26 µM | [18] 10.5 µM | [12] 1.05 µM | [19] 2.09 µM

CCN(CC)CCNC(=O)c1ccc(N)cc1
inactive: [1] | [2] | [3] | [4] | [5] | [6]

O=c1[nH]cnc2c1ncn2[C@H]1CC[C@@H](CO)O1
not listed: [7] | [10] | [13] | [19]
inactive: all other assays above

O=C(NCc1ccccc1)c1csc(Nc2ccncn2)n1
active: [14] 14.8 µM | [8] 18.7 µM | [9] 9.35 µM | [15] 23.5 µM | [10] 10.5 µM | [11] 6.62 µM | [16] 9.35 µM | [17] 20.9 µM | [18] 14.8 µM | [12] 6.62 µM | [13] 11.8 µM | [19] 16.6 µM
inactive: [1] | [2] | [3] | [4] | [5] | [6]

NCCS
inactive: [1] | [2]

CCN(CC)CCOC(=O)c1ccc(N)cc1
inactive: [1] | [2]

NC(=O)c1cnc(-c2ccc(C3(N)CCC3)cc2)c(-c2ccccc2)c1
active: [7] 6.62 µM | [8] 1.66 µM | [15] 8.33 µM | [13] 10.5 µM
inactive: [1] | [2] | [3] | [4] | [5] | [6] | [14]

CC/C(=C(\c1ccccc1)c1ccc(OCCN(C)C)cc1)c1ccccc1
inactive: [1] | [2]

CC1(C)CCC(CN2CCN(c3ccc(C(=O)NS(=O)(=O)c4ccc(NCC5CCOCC5)c([N+](=O)[O-])c4)c(Oc4cnc5[nH]ccc5c4)c3)CC2)=C(c2ccc(Cl)cc2)C1
active: [14] 20.9 µM | [8] 20.9 µM | [9] 9.35 µM | [15] 23.5 µM | [11] 0.332 µM | [16] 8.33 µM
inactive and 6.4 µM (active): [1]
inactive and 3.16 µM (active): [2]
inactive: [3] | [4] | [5] | [6] | [18]

COc1ncc(-c2ccc3nccc(-c4ccnnc4)c3c2)cc1NS(=O)(=O)c1ccc(F)cc1F
active: [14] 0.0132 µM | [9] 0.0469 µM | [13] 0.0235 µM | [19] 0.118 µM
inactive: [1] | [2] | [3] | [4] | [5] | [6]

CN(C[C@@H]1COCCO1)S(=O)(=O)Nc1ccc2ccc3ncc(-c4cnn(C)c4)cc3c(=O)c2c1
inactive: [1] | [2] | [3] | [4] | [5] | [6]
active: [14] 13.2 µM | [8] 2.96 µM | [16] 1.48 µM | [17] 0.743 µM | [13] 4.18 µM

O=C(CCCCCCC(=O)Nc1ccccc1)NO
inactive: [1] | [2] | [3] | [5] | [6]
active: [14] 2.35 µM | [7] 1.32 µM | [8] 7.43 µM | [9] 1.05 µM | [15] 0.833 µM | [10] 1.18 µM | [11] 3.32 µM | [16] 1.32 µM | [17] 7.43 µM | [18] 5.9 µM | [12] 2.35 µM | [13] 0.935 µM | [19] 3.32 µM

CCn1cc(C(=O)O)c(=O)c2ccc(C)nc21
inactive: [1] | [2] | [14] | [7] | [8] | [10] | [11] | [18] | [12]
